Reference: PubChem BioAssay AID463173 (ICCB-Longwood Screening Facility, Harvard Medical School, 2010)
In all, about 52,000 compounds went through this assay and about 4,300 (8.3%) were called active. Shown is part of a subset that was picked to be rich in actives. Values without a mark were called inactive. Cut-off read from the data, not from the text of the source: active = survival mostly below about 52% (no sharp cut-off); inactive = mostly above about 56%.

System: DeltatarO mutant
Experiment: growth inhibition of S. aureus wild type versus tarO mutant, primary screen, teichoic acid synthesis inhibitors, RN4220, OD600 (AID 463173)
Conditions: OD600, 18 h, hits give low values, screened at 18.75 µg/mL (by protocol)

SMILES | survival
Cc1cc(OC(C)C(=O)N2CCN(CCc3ccccn3)CC2)ccc1Cl (stereo not given) | 68%
CCCCNc1nc2ccccc2c2nc(-c3ccccc3)nn12 | -1% (active)
COc1ccc(NC(=O)c2ccco2)cc1NC(=O)c1cc(Cl)ccc1OC | 49%
Cc1ccc2nc(-c3ccccn3)c(Nc3ccccc3C)n2c1 | 15%
Cc1ccc(C)c(NC(=O)CCc2c(C)n(C)c3cc(-c4ccccc4C)nn3c2=O)c1 | 63%
Cc1ccc(CN2C(=O)C(=O)c3cc(Br)cc(C)c32)cc1 | 31% (active)
CCc1ccc(NC(=O)CC2C(=O)N(c3ccc(C)cc3)C(=O)N2CCc2ccncc2)cc1 (stereo not given) | 81%
COc1ccc(-c2ccc3c(N)c(C(=O)c4ccc(OC)c(OC)c4)sc3n2)cc1 | 52%
Cc1ccsc1CN(Cc1ccco1)C(=O)c1ccc(Cl)cc1 | 34% (active)
Cc1cc2oc(C(=O)N(Cc3ccco3)Cc3ccccc3Cl)c(C)c2cc1C | 43% (active)
CCC(C(=O)Nc1cc(OC)ccc1OC)n1nc(-c2ccccc2)c2c(c1=O)CCCC2 (stereo not given) | 35% (active)
O=C(CSc1nc2ccccc2n1Cc1ccc(F)cc1)N1CCN(c2ccc(F)cc2)CC1 | 92%
CCOc1ccc(-n2c(C)nc3c(cnn3-c3ccc(C)cc3)c2=O)cc1 | 76%
CCOc1ccc(NC(=O)C(CC(C)C)N2Cc3ccccc3C2=O)cc1 (stereo not given) | 130%
CC(=O)NC(C)c1nc2ccccc2n1Cc1ccccc1Cl (stereo not given) | 83%
CCOc1ccc(CCNC(=O)c2cn(C)c3ccc(S(=O)(=O)N4CCCCCC4)cc3c2=O)cc1OCC | 61%
Cc1ccc(Cn2c(C(=O)NCc3ccccc3Cl)cc3sccc32)cc1 | 86%
CC(C)(C)c1ccc(OCC(=O)Nc2ccc(C(=O)OC3CCCCC3)cc2)cc1 | 71%
O=c1oc2c(F)cc(F)cc2cc1S(=O)(=O)c1ccc(F)cc1 | 60%
CCC(=O)Nc1ccc2nc3c(=O)n(C)c(=O)n(C)c3nc2c1 | 66%
CC1N=C2c3ccccc3N=C(SCC(=O)NCCc3ccccc3)N2C1=O (stereo not given) | 52% (active)
COc1cccc(-n2c(-c3ccc(C)cc3)cc3c2CC(C)(C)CC3=O)c1 | 18% (active)
CN(C)c1cccc(C(=O)Nc2ccc(-c3nc4ccccc4s3)cc2)c1 | 106%
Cc1ccc2nc(-c3ccsc3)c(Nc3ccc(C(C)C)cc3)n2c1 | 124%
Cc1cc(NC(=O)CCc2nc3cccnc3n2Cc2cccs2)ccc1Br | 50%
O=C(NCCC1=CCCCC1)C1CCN(C(=O)N2CCOc3ccccc32)CC1 | 72%
O=C(Nc1ccccc1-c1nc2ccccc2s1)c1ccc(F)cc1 | 81%
CCOc1ccc(C2c3c(-c4cc(C)ccc4O)n[nH]c3C(=O)N2Cc2cccnc2)cc1OCC (stereo not given) | 72%
C=CCC1N(c2ccccc2)C(=O)C2C(C(=O)O)C3C=CC21O3 (stereo not given) | 103%
Cc1cccc(NC(=O)CSc2cn(CC(=O)N3CCOCC3)c3ccccc23)c1 | 82%
